Assay results: PubChem BioAssay AID1117293 (Broad Institute, 2014)
Measured potencies and affinities stand elsewhere. Records with an inconclusive call do not appear. The source made the active and inactive calls.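 How the source made its calls: active means cytotoxic in every repeat run, with fitted half-maximal concentration at most twice the top tested dose; inconclusive means runs disagree, or flat partial drop, or poor curve fit; inactive means inactive in every run.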

assay: embryonic kidney cell viability loss – CellTiter-Glo luminescence, dry powder, set 20, cytotoxicity control, dose response (AID 1117293); conditions: HEK293T viability, CellTiter-Glo ATP luminescence, 72 h; series mostly up to 26 µM

Structure (SMILES)	outcome
COc1ccc(C(=O)Nc2cc(C(F)(F)F)ccc2N2CCCCC2)cc1S(=O)(=O)O	inactive
Cc1ccccc1S(=O)(=O)Nc1cc(C(F)(F)F)ccc1N1CCCCC1	inactive
COc1ccc(C(=O)O)cc1S(=O)(=O)Nc1ccc(N2CCCCC2)cc1C(F)(F)F	inactive
COc1cccc(NC(=O)NC2(C(=O)N3CCN(C(C)=O)CC3)CCCCC2)c1	inactive
COc1ccc(C(=O)Nc2cc(C(F)(F)F)ccc2N2CCCC2)cc1S(=O)(=O)O	inactive
O=S(=O)(Nc1cc(C(F)(F)F)ccc1N1CCCCC1)c1ccc(C(F)(F)F)cc1	inactive
COc1ccc(C(=O)O)cc1S(=O)(=O)Nc1cc(C(F)(F)F)ccc1N1CCN(C(C)=O)CC1	inactive
CC(=O)N1CCN(C(=O)C2(NC(=O)Nc3ccccc3)CCCC2)CC1	inactive
